Screens as filed in PubChem BioAssay.
This excerpt belongs to a sample that is enriched for hits.
ROC1-CUL1 inh – blocks human RBX1-Cullin-1 di-ubiquitin formation; P62877+Q13616; in vitro K48 di-Ub FRET, acceptor:donor ratio, 45 min; inhibition, % at 10 µM; 140,000 compounds, 0.6% hits; in the data active = inhibition above about 25%
Of the large screens only hits and unclear results are named; the others gave an inactive call.

COc1cc(Br)c(Br)c(/C=C2\SC(c3ccc(C)cc3)=NC2=O)c1O	ROC1-CUL1 inh 93
CC(=NNC(=O)C(=O)Nc1ccc(C)cc1)c1ccccc1	none
COc1ccccc1/C=C1/SC(=S)N(CCCCCC(=O)O)C1=O	none
Cc1c(C(=O)O)cccc1-c1ccc(/C=C2\SC(=O)N(CC(=O)Nc3ccc4c(c3)OCO4)C2=O)o1	ROC1-CUL1 inh 26
COc1ccccc1N1CCN(C(=O)COc2ccc3c(c2)CCC3)CC1	none
COc1ccc(N=C2S/C(=N\N=c3\sc4ccccc4n3C)N(c3ccccc3)C2=Nc2ccc(OC)cc2)cc1	none
Cc1ccc(N2NC(=O)/C(=C/c3ccc(-c4ccc(S(=O)(=O)Nc5nccs5)cc4)o3)C2=O)cc1	ROC1-CUL1 inh 71.7
C=CCN1C(=O)/C(=C\c2cccc(OC)c2OC)C(=O)NC1=S	none
Nc1cnnc(Sc2ccc([N+](=O)[O-])cn2)n1	none
Cc1ccc2nc(-c3ccc(NC(=O)c4cccnc4)cc3)sc2c1	none
COc1cccc(/C=C2/C(=O)NC(=O)N(c3cc(C)cc(C)c3)C2=O)c1O	none
CN(C)S(=O)(=O)N1CCC(C(=O)NC2CCCCCCC2)CC1	none
NC(=O)Nc1cccc(NC(=O)/C=C\C(=O)O)c1	none
Clc1ccccc1-c1nnc2sc(-c3cccs3)nn12	none
CCN=C1CC=CC=C(C(=O)/C=C/c2ccc(CC)cc2)C1=O	none
CC1=NNC2C(=O)N(Cc3ccccc3)C(=O)C12 (stereo not given)	none
CCOC(=O)c1ccc(NC(=O)CCCCCN2C(=O)/C(=C\c3ccc(Cl)cc3)SC2=S)cc1	none
OCCNc1cc2nccnc2cc1F	none
Cc1cc(C)cc(NS(=O)(=O)c2cc3[nH]c(=O)c(=O)[nH]c3cc2C)c1	none
CN=C1CC=CC=C(C(=O)/C=C/c2cccc(C(F)(F)F)c2)C1=O	ROC1-CUL1 inh 81
O=C1c2cccc3cccc(c23)C(=O)C1Sc1ccccc1	ROC1-CUL1 inh 99
O=C1/C(=C\c2ccc(-c3ccc(Cl)c(Cl)c3)o2)SC(=Nc2ccccc2)N1Cc1ccco1	none
Cc1cc(C)nc(NS(=O)(=O)c2ccc(NC(=O)CC(c3ccccc3)c3ccccc3)cc2)n1	none
O=C(Cc1ccc(Cl)c(Cl)c1)NCC1CCCO1 (stereo not given)	none
Cc1ccccc1N=C1CC=CC=CC1=O	none
COc1cccc(CNC(=O)N2CCC(Cn3cc(CO)nn3)CC2)c1	ROC1-CUL1 inh 36
CC1=CC2=NC(C)C(=NC(=O)c3cccc([N+](=O)[O-])c3C)C(=O)N2C=C1 (stereo not given)	none
CCOc1ccc(-c2cn3c(n2)sc2cc(C(=O)NCCCN4CCCCCC4)ccc23)cc1	ROC1-CUL1 inh 42
N#Cc1ccccc1CN1C(=O)S/C(=C\c2ccc(-c3ccc(C(=O)O)c(Cl)c3)o2)C1=O	none
CC12CCC(C(=O)Nc3cccc(C(F)(F)F)c3)(C1Br)C2(C)C (stereo not given)	none
CC(=O)CC(=O)NC(=N)c1ccccc1	none
COc1ccc(N2C(=O)/C(=C/c3cc(C)n(-c4ccc(Cl)c(C(=O)O)c4)c3C)C(=O)NC2=S)c(OC)c1	ROC1-CUL1 inh 79
COc1cc(CNc2ccc(O)cc2)cc(Cl)c1OCc1ccc(Cl)cc1	none
N#CC1=C(C(F)(F)F)CC(c2ccco2)=NC1=S	ROC1-CUL1 inh 91
O=C(Nc1ccc(Oc2ccccc2)nc1)C1CCN(C(=O)CCc2cn[nH]c2)CC1	none
CN(C)c1ccc(C2C(C(=O)c3ccccc3)C(=O)C(=O)N2c2ccc(Cl)cc2)cc1 (stereo not given)	none
CN(CC1Cc2ccccc2O1)C(=O)CC1(c2ccc(-c3ccccc3)cc2)CC(=O)N(C)C1=O (stereo not given)	none
CCN=C1CC=CC=C(C(=O)/C=C/c2ccccc2Br)C1=O	ROC1-CUL1 inh 36
Cc1cccc2c(C(=O)O)cc(-c3ccc(-c4ccccc4)cc3)nc12	none
O=C1N=C(Cc2ccc(F)cc2)C(=O)N1	none
COCCN1C(=O)C(=O)C(C(=O)c2ccco2)C1c1cccc(OC)c1 (stereo not given)	none
Cn1cccc1/C=N/Nc1nncc(-c2ccccc2)n1	none
COc1cccc(/C=C(\C#N)c2nc3ccc(C)cc3[nH]2)c1	none
CCOC(=O)c1c2c(n(C)c1CNC(C)C)C(=O)C(=O)c1ccc(Br)cc1-2	ROC1-CUL1 inh 98
CCOC(=O)c1ccc(NN2C(=O)c3ccc(Br)cc3C2=O)c([N+](=O)[O-])c1	none
CC1=NN(c2nc(-c3ccc(Br)cc3)cs2)C(=O)C1N=Nc1cccc(O)c1 (stereo not given)	none
Cc1ccc(C(=O)O)cc1-c1ccc(/C=C2\SC(=O)N(Cc3ccccc3)C2=O)o1	none
CCOc1ccccc1CNc1ccc(N2CCOCC2)cc1	none
CS(=O)(=O)c1ccc(-c2cccc(-c3ccn(Cc4ccccn4)n3)c2)cc1	none
CCOC(=O)[C@@H]1Nc2ccc(Br)cc2[C@@H]2C=CC[C@H]12	none
O=C1c2cc(S(=O)(=O)O)ccc2C(=O)c2c(Cl)cccc21	none
O=S(=O)(Nc1cccc(N2CCCC2)c1)c1ccc2ccccc2c1	none
O=C(N/N=C/c1cccc(O)c1O)c1cccc([N+](=O)[O-])c1	none
CC1(C)Cc2nc(C(C)(C)C)ncc2C(NC(=O)c2ccco2)C1 (stereo not given)	none
COC(=O)CN1C(=O)S/C(=C/c2cc(Br)c(Sc3ccc(Cl)cc3)o2)C1=O	none
CC1=NN(c2ccc(C)c(C)c2)C(=O)/C1=C\c1ccc(-c2ccc(S(=O)(=O)c3nccs3)cc2)o1	none
COc1ccc(C2NC(=O)C(C#N)=C(S)N2c2ccccc2)cc1 (stereo not given)	none
C/C(=N/NC(=O)Cn1nnc2ccccc21)c1cccc(O)c1	none
CCn1ncc(/C=C/C(=O)c2ccccc2)c1C	none
CC(=O)c1c(C)sc2c1ccc1ccccc12	none
Cc1ccc(C)c(/C=C2\N=C(c3ccco3)OC2=O)c1	none
COc1cccc(CN2CCCC3(CCN(C(=O)c4cnc(C)cn4)C3)C2)c1 (stereo not given)	none
Cc1ccc(C(=O)c2coc3c2cc(O)c2ccccc23)cc1	none
CCN1CCN(C(c2ccc(OC)cc2)C2C(=O)C=C(C)N(CCOC)C2=O)CC1 (stereo not given)	none
Fc1ccc(-c2cc(-c3ccccc3)nc(-n3cccn3)n2)cc1	none
Cc1c(C(=O)Nc2cccc(F)c2)sc2nc(-c3cc4ccccc4oc3=O)[nH]c(=O)c12	none
CCOCN(C(=O)Cn1c(COc2ccc(C)cc2)nc2ccccc21)c1c(C)cccc1CC	none
O=C1NC(=S)S/C1=C/c1ccc(N2N=C(c3ccccc3)CC2c2ccccc2)cc1 (stereo not given)	ROC1-CUL1 inh 81
COC(=O)CSCCOc1ccc(OCCSCC(=O)OC)cc1	none
CC(=O)Nc1sc(Cl)cc1C(=O)Nc1ccccc1	none
N#CCSc1nc2ccccc2s1	none
CCOC(=O)C1=C(c2ccccc2)N=c2s/c(=C\c3ccc(N(CC)CC)cc3O)c(=O)n2C1c1ccc(SC)cc1 (stereo not given)	ROC1-CUL1 inh 47.2
Cc1cccc(N2C(=O)/C(=C/c3cccn3-c3cccc(C(F)(F)F)c3)C(=O)NC2=S)c1	none
O=C(CSc1nc(-c2ccccc2)cs1)NC1=NN(c2ccccc2)C(=O)C1	none
Oc1ccc(NCc2ccccc2OCc2ccccc2F)cc1	none
COc1ccc(S(=O)(=O)Nc2ccc(-c3cn4ccsc4n3)cc2)cc1C	none
Cc1nnc(SC2c3ccccc3-c3ccccc32)n(N)c1=O	none
Cc1ccc(C(=O)Nc2ccc(-c3ccc(NC(=O)c4ccc(C)o4)c(C)c3)cc2C)o1	none
